Several values for one entry are separate records, joined by “and”; a condition that tells them apart may be missing. Equal values may be shown once. Inconclusive results are not listed. Activity calls are given as the source filed them. How the source made its calls: active means hit-call score of the fitted dose curve at least 0.9, where 1 is the maximum; inconclusive means response in the unintended direction; inactive means score below 0.9.

As usually defined, the AC50 is the concentration at which the activity in the assay is half-maximal.

Chain of human Peripheral-type Benzodiazepine Receptor (PBR), TSPO (gene 706) (P30536 whole entry, looked up): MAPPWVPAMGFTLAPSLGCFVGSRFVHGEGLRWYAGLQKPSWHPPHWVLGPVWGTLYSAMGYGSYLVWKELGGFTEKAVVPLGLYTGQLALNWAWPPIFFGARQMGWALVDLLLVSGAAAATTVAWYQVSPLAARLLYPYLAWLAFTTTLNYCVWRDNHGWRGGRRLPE

System in one experiment: not listed separately
In words: NVS_IC_rCaDHPRCh_L: NovaScreen (NVS) Ion Channel Assay for rat Calcium Channel, Type L, Dihydropyridine Site (CaDHPRCh_L) (AID 2283320). In outline: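 Radioligand binding to dihydropyridine site on rat cortical membranes, filter-based scintillation counting, 1 h after dosing. Screened in duplicate at 25 uM; actives rerun in concentration-response up to 50 uM. Loss of signal versus DMSO baseline.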
Regarding `Oc1cccc2cccnc12`, the result was inactive.

Take `CCN1CCC2(CC1)COc1cc3c(cc12)N(C(=O)c1ccc(-c2ccc(-c4nnc(C)o4)cc2C)cc1)CC3`: the AC50 is 4.93 µM (active). As for `C=C(C)C(=O)[O][Sn]([CH2]CCC)([CH2]CCC)[CH2]CCC`, the AC50 was 12.3 µM (active). Regarding `CC(=O)[O][Hg][c]1ccccc1`, the AC50 was 40.5 µM (active).

The target of a further experiment is Sodium channel protein type 1 subunit alpha (Rattus norvegicus) (UniProt P04774). The experiment is described as follows: NVS_IC_rNaCh_site2: NovaScreen (NVS) Ion Channel Assay for rat Sodium Channel, Site 2 (NaCh) (AID 2283322).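 Further: hit means loss of radioligand binding signal relative to DMSO so AC50 marks displacement.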 In outline: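 Membranes: rat forebrain. Format: competitive radioligand displacement, filter separation, scintillation readout, 1 h exposure. Primary screen in duplicate at 25 uM; actives retested in concentration series.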
`NC(=S)Nc1ccccc1`: the AC50 is 0.569 µM (active). Regarding `CCN1CCC2(CC1)COc1cc3c(cc12)N(C(=O)c1ccc(-c2ccc(-c4nnc(C)o4)cc2C)cc1)CC3`, the concentration at half-maximal activity (AC50) is 3.44 µM (active). The same measure, in the same setting: then `CCCCCCCCC(=O)NCc1ccc(O)c(OC)c1`, with 1.55 µM (active). In the case of `CCSC(C)CC1CC(=O)C(C(CC)=NOC/C=C/Cl)=C(O)C1` (stereo unspecified), the compound was classed as inactive. For `CCNc1nc(NC(C)(C)C)nc(SC)n1`, the AC50 is 12.1 µM (active). With `C=C(C)C(=O)[O][Sn]([CH2]CCC)([CH2]CCC)[CH2]CCC`, the AC50 is 25 µM (active). As for `N#CCc1ccc(Cl)cc1`, the compound was classed as inactive. Regarding `CCC(=O)C(CC(C)N(C)C)(c1ccccc1)c1ccccc1` (stereo unspecified), the AC50 was 1.97 µM (active). Take `O=C(Cl)c1ccc(Cl)cc1`: the result was inactive.

Turning to `CC(C)(C)CC(C)(C)c1ccc(O)cc1`, the compound was classed as inactive.

The target of another experiment is rat Thyrotropin Releasing Hormone Receptor (TRH), Trhr (gene 25570) (UniProt Q01717). The experiment is described as follows: NVS_GPCR_rTRH: NovaScreen (NVS) G Protein-Coupled Receptor Assay for rat Thyrotropin Releasing Hormone Receptor (TRH) (AID 2283329).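 Further: hit means lower bound tracer signal versus DMSO baseline.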 In outline: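 Cell-free radioligand binding on rat forebrain membranes; bound tracer measured by filter-based scintillation counting 4 hours after dosing. Loss of signal versus DMSO baseline indicates displacement; primary screen at 25 uM in duplicate, actives then run in concentration series.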
Chain of rat Thyrotropin Releasing Hormone Receptor (TRH), Trhr (gene 25570) (Q01717 whole entry, looked up): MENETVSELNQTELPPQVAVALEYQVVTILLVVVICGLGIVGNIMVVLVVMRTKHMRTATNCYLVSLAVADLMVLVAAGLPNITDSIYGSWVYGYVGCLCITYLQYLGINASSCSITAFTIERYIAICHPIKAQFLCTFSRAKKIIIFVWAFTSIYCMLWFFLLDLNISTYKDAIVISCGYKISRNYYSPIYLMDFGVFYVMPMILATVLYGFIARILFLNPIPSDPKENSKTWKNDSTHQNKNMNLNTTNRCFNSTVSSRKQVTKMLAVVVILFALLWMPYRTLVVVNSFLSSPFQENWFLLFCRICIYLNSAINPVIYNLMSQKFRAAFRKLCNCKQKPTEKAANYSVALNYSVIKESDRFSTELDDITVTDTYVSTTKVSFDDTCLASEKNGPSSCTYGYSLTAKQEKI
Regarding `Cl/C=C/Cl`, the outcome was inactive. Turning to `Oc1cccc2cccnc12`, the call was inactive. With `C[C@]12CC[C@H](O)CC1=CC[C@@H]1[C@@H]2CC[C@]2(C)C(=O)CC[C@@H]12`, the call was inactive.

As for `Cc1ccccc1C(=O)Nc1cccc(OC(C)C)c1`, the compound was classed as inactive. As to `O=c1[nH]c(=O)[nH]c(=O)[nH]1`, the outcome was inactive. As to `O=C(OC1CCCCC1)c1ccccc1C(=O)OC1CCCCC1`, the outcome was inactive.

Regarding `Clc1nc(Cl)nc(Cl)n1`, the compound was called inactive.

Take `C=C(C)C(=O)[O][Sn]([CH2]CCC)([CH2]CCC)[CH2]CCC`: the concentration at half-maximal activity (AC50) was 20.3 µM (active).

Turning to `COc1ccc(C=O)cc1`, the call was inactive. In the case of `CC(C)C1CCC(Cc2ccc(Cl)cc2)C1(O)Cn1cncn1` (stereo unspecified), the compound was called inactive.

With `C1CCC(NC2CCCCC2)CC1`, the compound was classed as inactive. Same read-out and setting: then `COC(=O)c1sccc1S(=O)(=O)NC(=O)Nc1nc(C)nc(OC)n1`, with “inactive”; and `O=[N+]([O-])c1ccc(O)c([N+](=O)[O-])c1`, with “inactive”. For the compound `COP(=O)(OC)O/C(=C\Cl)c1cc(Cl)c(Cl)cc1Cl`, the outcome was inactive. Consider `CC(C)c1cccc(C(C)C)c1O`, for which the result was inactive.

As for `Cc1ccc2ccccc2c1C`, the result was inactive.

Another experiment has as its target human Peripheral-type Benzodiazepine Receptor (PBR), TSPO (gene 706) (UniProt P30536). The experiment is described as follows: NVS_MP_hPBR: NovaScreen (NVS) Membrane Protein Assay for human Peripheral-type Benzodiazepine Receptor (PBR) (AID 2283331).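 Further: hits reduce radioligand binding relative to DMSO baseline.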 The method in brief: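 Radioligand displacement on human colonic cell membranes, 1 h incubation; bound radioactivity by filtration and scintillation counting. Primary screen in duplicate at 25 uM single concentration, actives followed up in concentration series; loss of binding versus DMSO.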
As for `CCN1CCC2(CC1)COc1cc3c(cc12)N(C(=O)c1ccc(-c2ccc(-c4nnc(C)o4)cc2C)cc1)CC3`, the AC50 is 2.37 µM (active). Consider `CCCCCCCCC(=O)NCc1ccc(O)c(OC)c1`, for which the AC50 is 4.12 µM (active). Take `Cc1ccccc1C(=O)Nc1cccc(OC(C)C)c1`: the AC50 was 1.12 µM (active). Turning to `O=C(OC1CCCCC1)c1ccccc1C(=O)OC1CCCCC1`, the AC50 was 3.21 µM (active) and 6.79 µM (active). For the compound `COP(=O)(OC)O/C(=C\Cl)c1cc(Cl)c(Cl)cc1Cl`, the AC50 is 0.401 µM (active).

In the next experiment the target is rat Peripheral-type Benzodiazepine Receptor (PBR), Tspo (gene 24230) (UniProt P16257). The experiment is described as follows: NVS_MP_rPBR: NovaScreen (NVS) Membrane Protein Assay for rat Peripheral-type Benzodiazepine Receptor (PBR) (AID 2283335). The method in brief: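 Radioligand displacement, rat kidney membrane prep, 1 h exposure, filter-based scintillation read; DMSO baseline, loss-of-signal scored. Primary screen at 25 uM in duplicate, actives followed up in concentration series.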
Chain of rat Peripheral-type Benzodiazepine Receptor (PBR), Tspo (gene 24230) (P16257 whole entry, looked up): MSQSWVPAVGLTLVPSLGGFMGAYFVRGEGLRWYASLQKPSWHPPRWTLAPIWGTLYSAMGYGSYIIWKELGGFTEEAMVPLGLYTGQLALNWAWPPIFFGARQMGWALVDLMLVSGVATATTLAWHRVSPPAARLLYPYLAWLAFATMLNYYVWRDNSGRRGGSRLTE
Consider `CCN1CCC2(CC1)COc1cc3c(cc12)N(C(=O)c1ccc(-c2ccc(-c4nnc(C)o4)cc2C)cc1)CC3`, for which the AC50 was 6.5 µM (active). Still for that read-out and setting: in the case of `CCCCCCCCC(=O)NCc1ccc(O)c(OC)c1` it was 6.25 µM (active); in that of `Cc1ccccc1C(=O)Nc1cccc(OC(C)C)c1`, 1.13 µM (active).

In the case of `CCNc1nc(NC(C)(C)C)nc(SC)n1`, the compound was called inactive. On to `Cn1sc(Cl)cc1=O`, for which the result was inactive. Take `COP(=O)(OC)O/C(=C\Cl)c1cc(Cl)c(Cl)cc1Cl`: the AC50 is 0.38 µM (active). For `CC(C)(C)CC(C)(C)c1ccc(O)cc1`, the outcome was inactive. As to `O=C1C2(Cl)C3(Cl)C4(Cl)C(Cl)(Cl)C5(Cl)C3(Cl)C1(Cl)C5(Cl)C24Cl` (stereo unspecified), the call was inactive.

System in the next experiment: not listed separately
The experiment is described as follows: NVS_IC_rCaBTZCHL: NovaScreen (NVS) Ion Channel Assay for Calcium Channel, Type L, Benzothiazepine Site (CaBTZCHL) (AID 2283337). The method in brief: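 Radioligand binding to the benzothiazepine site of L-type Ca channels in rat cortical membranes (cell-free), 1.5 h after dosing; filter-based scintillation counting. Loss of signal relative to DMSO baseline; primary single-concentration screen at 25 uM, actives then run in concentration series.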
Take `CCN1CCC2(CC1)COc1cc3c(cc12)N(C(=O)c1ccc(-c2ccc(-c4nnc(C)o4)cc2C)cc1)CC3`: the half-maximal activity concentration (AC50) was 4.16 µM (active). With `C=C(C)C(=O)[O][Sn]([CH2]CCC)([CH2]CCC)[CH2]CCC`, the AC50 was 12.8 µM (active).

For the compound `CCC(=O)C(CC(C)N(C)C)(c1ccccc1)c1ccccc1` (stereo unspecified), the AC50 was 1.16 µM (active). Consider `Cn1sc(Cl)cc1=O`, for which the result was inactive.

A further experiment relates to guinea pig Histamine Receptor (H2), gene 100729734. The experiment is described as follows: NVS_GPCR_gH2: NovaScreen (NVS) G Protein-Coupled Receptor Assay for guinea pig Histamine Receptor (H2) (AID 2283342). The method in brief:
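Radioligand displacement on guinea pig striatal membranes, 1 h after dosing, filter-based scintillation counting; loss of signal versus DMSO. Single-point screen at 25 uM in duplicate, then concentration-response up to 50 uM.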
`CCN1CCC2(CC1)COc1cc3c(cc12)N(C(=O)c1ccc(-c2ccc(-c4nnc(C)o4)cc2C)cc1)CC3`: the AC50 was 11.6 µM (active). As for `C=C(C)C(=O)[O][Sn]([CH2]CCC)([CH2]CCC)[CH2]CCC`, the AC50 was 2.23 µM (active).

Consider `CCC(=O)C(CC(C)N(C)C)(c1ccccc1)c1ccccc1` (stereo unspecified), for which the AC50 was 4.02 µM (active). As for `CC(=O)[O][Hg][c]1ccccc1`, the AC50 is 11.4 µM (active).

Source of the values: PubChem BioAssay (EPA / NIEHS).
